Laboratory results from PubChem BioAssay AID588342 (National Center for Advancing Translational Sciences (NCATS), 2011).
Screen size: about 360,000 compounds; about 25,000 (6.9%) were called active. Not shown: some 9% with an inconclusive outcome. The sample as a whole holds a higher share of actives than the screen did. A number with no mark means an inactive call. The call rests on the fitted dose curve; in most records, active means well fitted inhibition curve with a large enough effect; inconclusive means small, poorly fitted or top-dose-only effect; inactive means flat fitted curve, though single readings scatter.

What follows are compounds tested against Luciferin 4-monooxygenase (Photinus pyralis) (UniProt P08659) (assay: qHTS profiling assay for firefly luciferase inhibitor/activator using purifed enzyme and Km concentrations of substrates (counterscreen for miR-21 project)). Conditions: purified FLuc, luminescence inhibition; series mostly up to 57.5 µM; activity change, negative = inhibition: at the top concentration.
Method in brief: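 Biochemical qHTS of compounds, final roughly 60 µM downward over six points, against 10 nM purified firefly luciferase using Km concentrations of substrates (10 uM D-luciferin, 10 uM ATP) in Tris acetate pH 7.5 buffer; luminescence output.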
Further: nearly all actives have a fitted effect of over 55% in size.
Potency means the concentration at half of the fitted maximal effect.
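Wherever activity change, negative = inhibition is given: plate controls were vehicle for no effect and reference inhibitor for full effect.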

Chain of Luciferin 4-monooxygenase (Photinus pyralis) (P08659 whole entry, looked up): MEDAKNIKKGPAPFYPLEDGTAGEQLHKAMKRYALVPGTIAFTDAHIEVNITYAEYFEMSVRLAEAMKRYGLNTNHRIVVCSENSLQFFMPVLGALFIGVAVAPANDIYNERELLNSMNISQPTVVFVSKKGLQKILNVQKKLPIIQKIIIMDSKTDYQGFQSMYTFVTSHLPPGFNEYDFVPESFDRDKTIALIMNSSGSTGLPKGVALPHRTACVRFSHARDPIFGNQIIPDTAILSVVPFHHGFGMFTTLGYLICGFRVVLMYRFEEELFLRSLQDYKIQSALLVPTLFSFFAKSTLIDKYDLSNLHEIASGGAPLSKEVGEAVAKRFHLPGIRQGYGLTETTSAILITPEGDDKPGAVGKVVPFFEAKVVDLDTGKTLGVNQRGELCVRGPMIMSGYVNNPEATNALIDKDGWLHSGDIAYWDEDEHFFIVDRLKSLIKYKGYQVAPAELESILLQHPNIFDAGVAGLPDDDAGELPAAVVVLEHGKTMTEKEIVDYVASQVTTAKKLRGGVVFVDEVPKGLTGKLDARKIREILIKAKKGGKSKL

| Compound | activity change, negative = inhibition [%] | Potency |
| --- | --- | --- |
| CC(=O)N1CCCc2cc(S(=O)(=O)Nc3ccc(Cl)cc3F)ccc21 | -13.7 | – |
| Cc1ccccc1CNC(=O)C(=O)NCC(c1cccs1)S(=O)(=O)c1cccs1 (configuration not stated) | -9.18 | – |
| CCCCCCSc1nsc(N)n1 | – | 26.9 µM (active) |
| Cc1cccc(NC(=O)C2CC(=O)OC23CCCC3)c1 (configuration not stated) | 2.02 | – |
| COc1ccc(Nc2ncc(C(=O)Nc3cc(C)ccc3OC)c3ccccc23)cc1 | 7.13 | – |
| Cc1cc(=O)[nH]c(Nc2cccc(Br)c2)n1 | -3.47 | – |
| COC(=O)/C(=C1\Oc2ccc(C(C)(C)C)cc2S1)C(F)(F)F | – | 3.79 µM (active) |
| COc1cccc(OCc2cc(C(=O)N3CCN(C(=O)c4ccco4)CC3)no2)c1 | – | 12 µM (active) |
| CCc1ccc(S(=O)(=O)Nc2cc3c(C(=O)OCc4ccccc4)c(C)oc3c3ccccc23)cc1 | -0.765 | – |
| COc1ccc(N(CC(=O)NC(C)(C)C)C(=O)c2ccco2)cc1 | 1.44 | – |
| COc1ccccc1NC(=O)CSc1oc(-c2ccco2)nc1S(=O)(=O)c1ccc(Br)cc1 | -4.64 | – |
| CCOC(=O)c1c(NC(C)=O)c2c3c(sc2n1Cc1c(C)cc(C)cc1C)CCCC3 | 3.94 | – |
| Cc1c(Cl)cnc(NC(=O)COC(=O)c2ccc(S(=O)(=O)NCc3ccco3)cc2)c1Cl | -2.56 | – |
| CNC(=O)C1CC(=O)N(c2ccc(OCC(=O)Nc3ccccc3C)cc2)C1 (configuration not stated) | -3.6 | – |
| CN(C(=O)CCN1C(=O)/C(=C/c2ccccc2F)SC1=S)C1CCS(=O)(=O)C1 (configuration not stated) | – | 26.9 µM (active) |
| COc1ccccc1OCC(=O)OCc1cc(-c2ccco2)on1 | -4.02 | – |
| CC(C)NS(=O)(=O)c1ccc(NC(=O)C2CCCCC2)cc1 | 3.94 | – |
| COc1ccc(C2NC(=S)NC3=C2CCc2ccccc23)cc1OC (configuration not stated) | 4.29 | – |
| Cc1ccc(S(=O)(=O)NCCc2nnc3ccc(SCc4cccnc4)nn23)cc1 | -0.515 | – |
| CCOC(=O)c1c(NC(=O)CNC2CCCc3ccccc32)sc(C(N)=O)c1C (configuration not stated) | -10.6 | – |
| COc1ccc(N2CCN(CCNC(=O)c3nnc(Cc4c(F)cccc4Cl)o3)CC2)cc1 | 4.25 | – |
| Cn1c(=O)c2c(nc(SCC(=O)Nc3ccc(F)cc3)n2Cc2ccc(Cl)cc2)n(C)c1=O | -3.31 | – |
| O=C(Nc1cccc(-c2nc3ccccc3[nH]2)c1)c1ccc(C(=O)Nc2cccc(-c3nc4ccccc4[nH]3)c2)cc1 | – | 12 µM (active) |
| CCCCN(CC)CCCNC(=O)c1nn(C)c2c1CSc1ccccc1-2 | -2.58 | – |
| COc1ccc(CCC(=O)NCc2ccc3c(c2)CCN3C(=O)c2ccc(F)cc2)cc1 | -15.3 | – |
| CC(C)c1nc2ccc(C(=O)O)cc2[nH]1 | – | 15.1 µM (active) |

| Compound | activity change, negative = inhibition [%] | Potency |
| --- | --- | --- |
| O=C(CN1CCN(c2ccc(O)cc2)CC1)Nc1ccc(-c2ccccc2)cc1 | 2.93 | – |
| CC(=O)c1c(Nc2ccccc2)sc(C(=O)c2ccccc2)c1C | -3.32 | – |
| Cc1ccc(S(=O)(=O)N2CCCCC2)cc1NC(=O)[C@@H]1CCCN1C(=O)c1cccs1 | 0.451 | – |
| O=C(Nc1sc2c(c1C(=O)O)CCC2)c1ccccc1F | – | 26.9 µM (active) |
| CC1CCCCC1NC(=O)NC(=O)COC(=O)C1=NN(c2ccccc2)C(=O)CC1 (configuration not stated) | 5.26 | – |
| CSc1ccccc1-c1nnc(-c2ccc(Cl)cc2)o1 | – | 5.36 µM (active) |
| NS(=O)(=O)c1ccc2nc(NC(=O)COc3ccccc3)sc2c1 | 0.17 | – |
| Cc1ccc(-c2nc3ccccc3[nH]2)cc1N | – | 2.39 µM (active) |
| COCC(C)NS(=O)(=O)c1ccc(N2CCCCS2(=O)=O)cc1 (configuration not stated) | 1.96 | – |
| CCc1nc2onc(C)c2c(=O)n1CC(=O)O | -0.818 | – |
| O=C(Nc1ccccc1C(=O)O)c1ccc(N2C(=O)C3CC=CCC3C2=O)cc1 (configuration not stated) | – | 4.78 µM (active) |
| COc1ccc(CCNC(=O)c2ccccc2-c2ccccc2C(=O)O)cc1OC | 2.35 | – |
| CC(=O)Cn1ncc(N2CCOCC2)c(Br)c1=O | -1.76 | – |
| O=C(Nc1cccc(Cl)c1)c1csnn1 | -14.4 | – |
| CC1CC(C)CN(CCC(=O)Nc2ccc3c(c2)CCC3)C1 (configuration not stated) | 2.31 | – |
| CCCC12CN3CC(CCC)(CN(C1)C3c1c[nH]c3ccc(OC)cc13)C2=O (configuration not stated) | -1.95 | – |
| COc1ccc(CCNC(=O)CCCn2c(=O)c3ccccc3n(Cc3ccc(C)cc3)c2=O)cc1OC | 4.24 | – |
| CN(Cc1nc2ccc(F)cc2[nH]1)Cc1nc(CC2CC2)no1 | -2.03 | – |
| CC(=O)Nc1ccccc1NC(=O)c1cc(C)cc(C)c1 | 3.27 | – |
| O=C(CN1CCN(S(=O)(=O)c2cccc(Cl)c2)CC1)N1CCCCC1 | 6.07 | – |
| CCOC(=O)c1ccc(NC(=O)C2CC(=O)N(c3ccc(C(C)C)cc3)C2)cc1 (configuration not stated) | 5.6 | – |
| CCC(C)NC(=O)CCCc1ccccc1 (configuration not stated) | -14.1 | – |
| CCCCn1c(N)c(N(CC)C(=O)c2ccc(N(C)S(=O)(=O)c3ccc(C)cc3)cc2)c(=O)[nH]c1=O | 3.09 | – |
| O=C(Nc1ccccc1Br)c1cc(CN2CCCC2)on1 | -18.8 | – |
| O=c1c2ccccc2nc2n1C(CSc1ccc(Cl)cc1)CN2 (configuration not stated) | 4.01 | – |
| COc1ccc(OC)c(/C=N/NC(=O)c2ccc[n+](CC(=O)c3ccccc3)c2)c1 | -5.82 | – |

| Compound | activity change, negative = inhibition [%] | Potency |
| --- | --- | --- |
| COc1ccc(/C=N/Nc2nc3ccccc3c(=O)[nH]2)cc1 | – | 6.01 µM (active) |
| COc1ccc(N2C(=O)CCC(C(=O)Nc3ccccn3)C2c2ccc(OC)c(OC)c2)cc1 (configuration not stated) | 1.04 | – |
| O=C(CN(CC1CCCO1)C(=O)CNS(=O)(=O)c1ccc(F)cc1)NCc1ccco1 (configuration not stated) | -0.026 | – |
| CC1(C)C(c2cccs2)=[N+]([O-])C2(CCCCC2=O)N1O (configuration not stated) | -7.11 | – |
| CN(C)c1ccnc2sc3c(=O)n(Cc4ccccc4)cnc3c12 | 3.33 | – |
| CCC1SC(CC)C(=O)N(CC(=O)NC2CCCCC2)C1=O (configuration not stated) | 5.3 | – |
| COCCCNC(=O)c1ccc2c(c1)ncn2-c1ccccc1OC | -6.89 | – |
| CCCNC(=O)c1ccccc1NC(=O)CSCc1ccc(OC)cc1 | 0.71 | – |
| CCOCCCN(C(=O)Cn1nnc(-c2ccc(OC)c(OC)c2)n1)C(CC)C(=O)NC1CCCC1 (configuration not stated) | -2.8 | – |
| CC(OC(=O)c1ccc(NS(=O)(=O)c2ccc3[nH]c(=O)[nH]c3c2)cc1)C(=O)Nc1cccc(Cl)c1Cl (configuration not stated) | 2.36 | – |
| COc1ccc(CNC(=O)CC2Oc3ccc(C)cc3NC2=O)cc1 (configuration not stated) | -0.891 | – |
| Cc1oc2ccc(O)c(CN3CCOCC3)c2c1C(=O)Nc1cccc(Cl)c1C | -1.52 | – |
| O=C(COc1ccccc1Cl)N1CCCCCCC1 | 3.49 | – |
| CC(C)CCNC(=O)Cn1c(=O)oc2cc(S(=O)(=O)N3CC(C)CC(C)C3)ccc21 (configuration not stated) | 1.69 | – |
| Cc1nc(NC(=O)c2ccc3c(c2)OCCO3)ccc1Br | – | 1.51 µM (active) |
| CC(C(=O)N1CCc2ccccc21)N(C)CC(=O)Nc1ccc(F)cc1 (configuration not stated) | -1.04 | – |
| Cc1csc(SCC(=O)Nc2sccc2C#N)n1 | – | 2.13 µM (active) |
| Cc1cccc(OCC(=O)NCC(=O)N/N=C/c2ccc(N(C)C)cc2)c1 | -2.61 | – |
| Cc1cccc(NS(=O)(=O)c2ccc(C)c(C(=O)NCC(c3ccccc3)N(C)C)c2)c1 (configuration not stated) | -0.184 | – |
| CC1CCCC(NC(=O)c2cc(S(=O)(=O)N3CCCCC3)ccc2Cl)C1C (configuration not stated) | 2.31 | – |
| O=C(NCCS(=O)(=O)NCc1ccc(F)cc1)c1ccccc1 | 4.95 | – |
| CC1(C)CC(N2CCN(C(c3ccccc3)c3ccccc3)CC2)=CC(=[N+]2CCCCC2)C1 | 1.86 | – |
| CNc1nc(Nc2ccc(C)c(Cl)c2)nc(N)c1[N+](=O)[O-] | – | 4.78 µM (active) |
| CCC(=O)N1c2ccccc2CC1C(=O)N1CCN(c2ccccc2)CC1 (configuration not stated) | 2.76 | – |
| O=C(NC1CCCCC1)c1ccc2c(c1)N(Cc1ccc(Cl)cc1)C(=O)c1ccccc1S2=O (configuration not stated) | 3.17 | – |
| Cc1ccc(NC(=O)CSc2nc(CSc3ccc(C)cc3)cc(=O)[nH]2)cc1 | – | 21.3 µM (active) |

| Compound | activity change, negative = inhibition [%] | Potency |
| --- | --- | --- |
| CCOc1[nH]n(-c2ccc(Cl)cc2)c(=O)c1C=Nc1ccc(O)cc1 | 3.26 | – |
| CCn1c(SCC(=O)N(C)C2CCS(=O)(=O)C2)nnc1-c1cccs1 (configuration not stated) | 0.145 | – |
| Cn1cc(CCC(=O)NCc2ccc3c(c2)OCO3)c2ccccc21 | -3.15 | – |
| O=C(CC1CCCCC1)NCc1ccccc1 | -18.6 | – |
| O=C(O)c1ccccc1-c1ccccc1C(=O)Nc1cccc2ccccc12 | -0.517 | – |
| Cc1ccc(OCC(=O)Nc2ccccc2C(=O)NC2CC2)cc1 | 3.57 | – |
| Cc1ccc(-c2nc(-c3ccncc3)no2)c(C)c1 | – | 2.13 µM (active) |
| O=C(COc1ccccc1)Nc1ccc(C(=O)N2CCCC2)cc1 | -0.942 | – |
| COc1ccc(OCc2cc(C(=O)NCC3(C)COC3)no2)c(Cl)c1 | – | 19 µM (active) |
| CC(=O)Nc1cccc(NC(=O)CSc2cn(CC(=O)N3CCCC3)c3ccccc23)c1 | -1.16 | – |
| CCCN1CCN(CCCNC(=O)c2cnn(-c3ccc(C)cc3)c2-n2cccc2)CC1 | 1.38 | – |
| C/C(=N/NC(=O)c1cc(Cl)ccc1O)C12CC3CC(CC(C3)C1)C2 | – | 15.1 µM (active) |
| CCCCOc1ccc(-c2nnc(-c3ccco3)o2)cc1 | – | 2.39 µM (active) |
| CCOc1ccc(S(=O)(=O)N(CC(=O)NCCSCc2ccc(C)cc2)c2ccccc2)cc1 | 0.976 | – |
| Cc1ccc(N2CC(C(=O)Nc3cc(Cl)ccc3-n3cncn3)CC2=O)cc1 (configuration not stated) | 5 | – |
| CC(OC(=O)/C=C/c1ccccc1)C(=O)Nc1ccc(C(N)=O)cc1 (configuration not stated) | 0.893 | – |
| Cc1ccc(S(=O)(=O)NCc2nc3nc(C)cc(C)n3n2)cc1 | 0.546 | – |
| CCCN(CCC)C(=O)C(Cc1ccccc1)NS(=O)(=O)c1ccc2c(c1)c(=O)n(C)c(=O)n2C (configuration not stated) | -0.122 | – |
| COc1cc(C(=O)NCC(c2ccco2)N2CCCC2)ccc1OCc1ccccc1 (configuration not stated) | 2.12 | – |
| N#Cc1ccc(OCC(=O)NC(=O)NC2CCS(=O)(=O)C2)cc1 (configuration not stated) | -1.14 | – |
| Cc1nc(/N=C(\N)NC(=O)NC2CCCCC2)nc2ccccc12 | – | 16.9 µM (active) |
| CN(C)/N=C/c1cn(-c2ccccc2)nc1-c1cccnc1 | -19.8 | – |
| COc1cccc(N(C(=O)c2snc(C(N)=O)c2N)C(C(=O)NCC2CCCO2)c2c[nH]c3ccccc23)c1 (configuration not stated) | -2.39 | – |
| COc1ccccc1CNS(=O)(=O)c1cc(C(=O)NCc2ccccn2)c(Cl)cc1Cl | 1.54 | – |
